A selection: hits, their analogues and other compounds. The true share with any hit is near 3.5%.
DNMT1 block – inhibitors of human DNMT1 | inhibition (reported as % activation of signal), % at 10 µM | actives 0.83% (n = 360,000) | P26358 | DNMT1 molecular beacon, Hinp1I cleavage, fluorescence; in the data active = inhibition above about 50%
rCAG binder – molecules binding r(CAG) RNA repeats. AID 651821. actives 1.3% (n = 370,000). r(CAG) RNA repeat, TO-PRO-1 dye displacement fluorescence. inhibition, % at 3 µM;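 active = inhibition above the plate cutoff, the mean of all test compounds on that plate plus 3 SD, cut at about 35% in these data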;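 note: 0% = DMSO alone and 100% = 100 µM mitoxantrone as full dye displacement; higher means more dye released from RNA so lower well fluorescence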
UHRF1 MBD2 ctr – UHRF1 methyl-DNA binding inhibition | inhibition, % at 4.4 µM | AID 687016 | Q96T88 | actives 0.75% (n = 370,000) | UHRF1 binding to methylated oligo, TR-FRET; in the data active = inhibition above about 21%;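 note: UHRF1 SRA domain binding a hemimethylated CpG hairpin DNA probe; 0% = median of test compound wells and 100% = reference inhibitor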
LEDGF integ inh – blocks HIV-1 LEDGF/p75-dependent DNA integration; actives 0.64% (n = 370,000); TR-FRET IN-LEDGF/p75 DNA integration, Eu/Cy5; inhibition, % at 3.7 µM; AID 743269;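 active = inhibition above the screen-wide mean plus 3 SD, cut at about 13% in these data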;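 note: signal is the Cy5 over europium emission ratio at 671 and 618 nm; 0% = plate median of compound wells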
MBD2 DNA inh – blocks human MBD2 binding to methylated DNA | Q9UBB5 | TR-FRET, MBD2 binding to methylated oligonucleotide | inhibition, % at 4.4 µM | actives 0.31% (n = 370,000); in the data active = inhibition above about 13%
Target sequence (Q9UBB5 whole entry, looked up): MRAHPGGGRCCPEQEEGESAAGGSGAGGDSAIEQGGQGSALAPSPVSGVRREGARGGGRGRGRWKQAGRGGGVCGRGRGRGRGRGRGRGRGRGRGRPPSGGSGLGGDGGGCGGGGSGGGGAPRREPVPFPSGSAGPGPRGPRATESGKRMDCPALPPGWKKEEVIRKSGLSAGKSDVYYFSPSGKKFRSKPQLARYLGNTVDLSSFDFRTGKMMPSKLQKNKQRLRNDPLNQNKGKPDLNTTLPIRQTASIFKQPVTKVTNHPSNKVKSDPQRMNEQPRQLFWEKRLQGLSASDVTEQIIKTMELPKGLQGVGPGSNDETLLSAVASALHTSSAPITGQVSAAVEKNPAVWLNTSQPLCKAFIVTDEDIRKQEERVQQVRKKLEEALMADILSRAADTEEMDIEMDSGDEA
PG9 binder – PG9 antibody binding by small molecule; TR-FRET gp120-PG9 antibody binding; inhibition, % at 6.7 µM; actives 0.43% (n = 360,000); in the data active = inhibition above about 8.5%
IN multimer up – activates HIV-1 integrase multimerization in LEDGF counter-screen | AID 1053131 | TR-FRET HIV-1 integrase multimerization, biochemical | actives 17% (n = 2,000) | shares compounds with LEDGF integ inh | activation, % at 7.7 µM; in the data active = activation above about 8.9%
TRFRET interf – optically interferes with TR-FRET readout in LEDGF counter-screen | shares compounds with LEDGF integ inh | TR-FRET optical interference counterscreen, HIV-1 IN multimerization | inhibition, % at 7.7 µM | 2,000 tested, under 10 active | AID 1053135;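 active = inhibition above the mean over all tested compounds plus 3 SD, which no compound reached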;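 note: 0% = integrase with antibodies and DMSO and 100% = antibodies without integrase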
LEDGF integ conf – LEDGF/p75-dependent HIV-1 integration inhibition, confirmation | shares compounds with LEDGF integ inh | TR-FRET LEDGF/p75-dependent HIV-1 integration, biochemical | inhibition, % at 3.7 µM | actives 36% (n = 2,000) | AID 1053136; in the data active = inhibition above about 14%
An asterisk follows results filed as active; . = no result shown.

SMILES	DNMT1 block	rCAG binder	UHRF1 MBD2 ctr	LEDGF integ inh	MBD2 DNA inh	PG9 binder	IN multimer up	TRFRET interf	LEDGF integ conf
CC(=O)C1=CCC(c2cccs2)N(S(=O)(=O)c2ccc(C)cc2)C1 (configuration not stated)	0	5	-1	2	1	-1	.	.	.
COc1ccc2nc(NC(=O)c3ccccc3F)sc2c1	-5	1	-1	16*	-4	-2	1	-3	-2
O=c1[nH]c(CN2CCc3ccccc32)nc2scc(-c3cccs3)c12	-9	17	0	18*	0	1	1	-6	7
CCC1(C2=CCCCC2)C(=O)NC(=S)N=C1N (configuration not stated)	0	2	1	-2	-3	-2	.	.	.
Cc1nnc(N/N=C/c2ccc([N+](=O)[O-])cc2)n1N	-2	1	19	79*	-2	-3	1	-4	-3
Cn1c(NC(=O)c2ccco2)cc(=O)n(C)c1=O	0	1	-3	24*	-4	1	0	-1	-4
CC(=O)N1CCN(c2nc(-c3ccco3)c3c(c2C#N)CC(C)(C)SC3)CC1	-8	17	7	22*	4	0	-1	6	19*
CN(C)c1ccc(N/C=C/C(=O)c2ccccc2)cc1	-2	12	3	15*	-3	-14	5	-24	5
CCN(CC)C(=O)Cn1cc(S(=O)(=O)CC(=O)N2CC(C)OC(C)C2)c2ccccc21 (configuration not stated)	2	-6	1	1	3	-3	.	.	.
COC(=O)C1=CN(c2ccc(OC)cc2OC)C(N)=C(C#N)C1c1cccc([N+](=O)[O-])c1 (configuration not stated)	.	9	0	6	-7	0	.	.	.
O=C(Nc1c(-c2ccc3c(c2)OCO3)[nH][nH]c1=O)c1cccc(C(F)(F)F)c1	-25	12	14	20*	2	-4	2	-11	-3
CCOC(=O)c1cnc2ccc(C)cc2c1NCCN1CCOCC1	2	-9	3	44*	-4	1	1	-4	1
CC(=O)Nc1ccc(S(=O)(=O)N2CCC(C(=O)Nc3nccs3)CC2)cc1	2	3	-3	1	2	-2	.	.	.
Cc1cccc(NC(=O)COC(=O)[C@@H]2CCCN2C(=O)c2cccs2)c1	2	2	-1	28*	4	4	0	-2	-4
CC1Oc2cc3oc4c(O)c(O)ccc4c(=O)c3c(O)c2C1(C)C (configuration not stated)	-35	.	.	.	.	.	.	.	.
O=C(Cc1ccccc1)NN1C(=O)C2C3C=CC([C@@H]2C1=O)C31CC1 (some centres not stated)	23	0	-1	-1	-5	-1	.	.	.
COP(=O)(OC)c1ccc(NCc2cc(O)ccc2O)cc1	1	8	2	20*	-2	0	64*	-225	24*
C/C(CC(=O)Nc1ccccn1)=N\NC(=O)c1ccccc1O	1	-1	-5	38*	-5	-1	1	-4	46*
Cc1ccc(C(=O)Nc2ccc3ccccc3c2)cc1	-2	1	0	-2	4	0	.	.	.
Cc1cc(=O)c(C(=O)Nc2cccc(N3CCCC3=O)c2)nn1-c1ccccc1Cl	0	1	3	-1	7	1	.	.	.
O=C(O)/C=C/C(=O)N1N=C(c2ccco2)CC1c1ccco1 (configuration not stated)	2	8	18	51*	6	-2	-1	7	5
CC1CCN(c2ccccc2NC(=O)c2ccc(Br)o2)CC1	1	0	2	1	-1	-2	.	.	.
O=C(NCC1CCN(C(=O)C(=O)c2cc3ccccc3o2)CC1)c1ccc2c(c1)OCC2	.	4	-3	2	-5	-1	.	.	.
CC(C)CN(C(=O)COC(=O)c1cccs1)c1c(N)n(Cc2ccccc2)c(=O)[nH]c1=O	5	1	-1	-2	-6	-1	.	.	.
O=[N+]([O-])c1cc([N+](=O)[O-])c2nonc2c1Nc1ccc(O)cc1	-7	8	-3	15*	-13	-4	6	-20	3
SMILES	DNMT1 block	rCAG binder	UHRF1 MBD2 ctr	LEDGF integ inh	MBD2 DNA inh	PG9 binder	IN multimer up	TRFRET interf	LEDGF integ conf
Cc1nc2c(O)c3c(c(O)c2nc1C)C1C=CC3CC1	-7	6	6	21*	-7	0	2	-6	2
CCOC(=O)c1ccc(-c2ccc3ncnc(NCc4csc(C)n4)c3c2)o1	-6	4	-3	-3	0	2	.	.	.
O=C(COc1ccc(Cl)cc1)Nc1ncc([N+](=O)[O-])s1	-1	19	2	5	-3	1	.	.	.
O=C(CN1CCc2onc(-c3cccc(-n4cc(CO)nn4)c3)c2C1=O)N1CCOCC1	.	2	1	-1	5	.	.	.	.
O=C(NN=C(c1ccccc1)c1ccccn1)c1ccccc1	1	1	8	21*	-3	2	-1	2	-1
CCOC(=O)c1ccc(NC2OC(=O)c3ccccc32)cc1 (configuration not stated)	-1	-1	-1	20*	0	-1	-1	2	-6
CCCCCN1CCCCC(NC(=O)c2cccc(C(F)(F)F)c2)C1=O (configuration not stated)	.	-4	-1	-2	-2	.	.	.	.
O=C(Nc1ccc(-c2n[nH]c(=S)o2)cc1)c1ccccc1	3	8	-4	-1	1	3	.	.	.
O=C1NC(=Nc2cccc(O)c2)S/C1=C\c1cccnc1	-1	5	2	6	3	-2	.	.	.
Oc1cccc(/C=N/N=C/c2cccc(O)c2O)c1O	-1	11	2	27*	2	-1	7	-24	73*
CCC(=O)Nc1nc2ccccc2n1Cc1ccc(C)cc1	0	-1	1	14*	3	2	-1	3	13
CCn1ncc([C@@H]2C[C@H]3CN(Cc4cccc(Cl)c4)C(=O)[C@]34CCCN24)c1C	2	-11	2	-1	0	-3	.	.	.

Bioassay records (PubChem)
